Source: PubChem BioAssay (NCI)
Compounds without any hit were thinned out: in the full panel of roughly 83,000, 20% have a hit.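 Single-dose data. Exposure time 48 hours. Values below 10 considered active.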 Unmarked numbers belong to inactive results. Activity calls are given as the source filed them.

Test system: RPMI-8226 leukemia
Test: NCI-60 one-dose screen, 48 h (100 = growth as untreated, 0 = no growth, -100 = all killed)
Conditions: 10 µM unless noted
Method: Growth inhibition of the RPMI-8226 human tumor cell line is measured as a screen for anti-cancer activity. Cells are grown in 96 well plates and exposed to the test compound for 48 hours. Compounds are tested at a single concentration, which is 10^-5 M for most compounds. The reported endpoint is percent growth (GI% or GIPRCNT), where numbers from 0 - 100% represent growth inhibition, and numbers from -100% - 0 represent cell death. For example, a value of 40 represents 60% growth inhibition. A value of 0 means no net growth occurred over the course of the experiment. A value of -40 indicates 40% of cells at the beginning of the experiment died by the end of the experiment. A value of -100 means all cells are dead at the end of the experiment.
NCI-60 Human Tumor Cell Lines Screen was performed using the standard one-dose NCI protocol, which is described in more detail at https://dtp.cancer.gov/discovery_development/nci-60/default.htm.
Compounds with GIPRCNT values below 10 were considered active. Activity score was based on GIPRCNT using the following formula: […]
Score is 0 for GIPRCNT values of 100 or above, 50 for GIPRCNT values of 0, and 100 for GIPRCNT values of -100.

| SMILES | growth |
| --- | --- |
| c1cn2cc(-c3ccc4ncn(C5CCCCC5)c4c3)nc(-c3ccc4c(c3)ncn4C3CCCCC3)c2n1 | -37.9% (active) |
| CC1OC(n2c3ccccc3c3c4c(c5c6ccccc6[nH]c5c32)C(=O)N(CCN[C@H]2CCC[C@@H]2N)C4=O)CC(O)C1O (stereo not given in full) | 4.77% (active) |
| CCNCCCn1c2c(c3ccc(Cl)cc3c1=O)C(=O)c1cc(OC)cnc1-2 | -48.8% (active) |
| COc1ccc(-c2nc3ccccc3n3cccc23)cc1 | 75.6% |
| CC1CCN(CCCCCOc2ccc3oc4ccc(Cl)cc4c(=O)c3c2)CC1 | 35.4% |
| CCCC(CCC)(C(N)=O)C(=O)O | 112% |
| C#CCNc1nc(NCCNC(=O)CCl)nc(N(C)CCCCc2ccccc2)n1 | 89.2% |
| Cc1c2c(cc3c1[nH]c1ccccc13)C=NCC2 | 87% |
| Cc1c(C(=O)Nc2ccccc2F)sc2c(=O)[nH]cnc12 | 96.7% |
| COC(=O)c1ccc2c(c1)nc(-c1cc3ccccc3[nH]c1=O)n2-c1cc(C(C)(C)C)[nH]n1 | 22% |
| COc1ccc(/C=C(\C#N)c2cc(OC)c(OC)c(OC)c2)cc1 | 12.3% |
| Nc1ncnc2c1N=C(c1ccc3c(c1)OCO3)CC(c1ccc(Cl)cc1)N2 (stereo not given) | 18.4% |
| OCCN(CCO)c1ccc2ccccc2c1 | 110% |
| O=C1/C(=C/c2ccccc2)SC(=Nc2ccccc2)N1Nc1ccccc1 | -37.4% (active) |
| CC(C)OC1OC(OC(C)C)C(OC(C)C)OC1OC(C)C (stereo not given) | 94.5% |
| Clc1cccc(CNc2c3ccccc3nc3ccccc23)c1 | -23.5% (active) |
| CC(C)c1cccc(C#N)c1 | 106% |
| Clc1ccc(-c2nc(-c3cccs3)no2)cc1 | 95.3% |
| COc1cccc(-c2nc3sccn3c2-c2ccnc(NCCN3CCCNS3(=O)=O)n2)c1 | 102% |
| Cc1cccc(N=NC(=S)NNc2cccc(C)c2)c1 | 96.4% |

| SMILES | growth |
| --- | --- |
| CC(C)(C)c1nn(-c2ccccc2)c2c1C(=O)CSC(c1ccccc1Cl)N2 (stereo not given) | 42.9% |
| CC(=O)O[C@H]1CC[C@]2(C)[C@H]3CC=C4[C@@H]5CC(C)(C)CC[C@]5(C(=O)OCC(COC(=O)C(Cl)Cl)(COC(=O)C(Cl)Cl)NC(=O)C(Cl)Cl)CC[C@@]4(C)[C@]3(C)CC[C@H]2C1(C)C | 33.5% |
| N=C(N)c1ccc(NCCNc2ccc(C(=N)N)cc2)cc1 | 82.8% |
| N#Cc1ccc(-c2ccc(-c3cccs3)o2)cc1F | 70.7% |
| Cc1nn(-c2ccccc2)c2nc3c(nc12)C1=NCCN1C(c1ccc(Cl)cc1)N3 (stereo not given) | 45.6% |
| Fc1ccc(-c2nc(-c3ccc(-c4nc5ccc(F)cc5[nH]4)cc3)no2)cc1 | 88.1% |
| CCN(CC)CC(=O)Nc1c(C)ccc(N)c1C | 111% |
| CCN(C(=O)CCl)C(C)(C)C(SSSC(c1ccc(Cl)cc1)C(C)(C)N(CC)C(=O)CCl)c1ccc(Cl)cc1 (stereo not given) | 51.7% |
| C[N+](C)(C)CC(=O)N/N=C\c1ccco1 | 103% |
| Cn1c(-c2ccccc2)cc(=O)n1-c1ccccc1 | 96.5% |
| C=C(C)[C@@H]1CC[C@]2(C(=O)O)CC[C@]3(C)[C@H](CC[C@@H]4[C@@]5(C)C[C@@H](CC#Cc6ccc(C(C)=O)s6)[C@H](O)C(C)(C)[C@@H]5CC[C@]43C)[C@@H]12 | 40% |
| CCCCCCCCCCCCCCCCCC(=O)[O][Sn]([CH2]CCC)([CH2]CCC)[CH2]CCC | -30.8% (active) |
| COc1cc2ccc(C(C)=O)cc2cc1OC | 105% |
| CCc1c(C)c2ccc(O)c(-c3cc(-c4ccccc4)c(C#N)c(=O)[nH]3)c2oc1=O | 81% |
| O=P(O)(O)C(O)(Cc1cccnc1)P(=O)(O)O | 98.2% |
| COc1cc(-c2nc(-c3ccc(-c4nc5ccc(F)cc5[nH]4)cc3)no2)cc(OC)c1OC | -15.3% (active) |
| Cc1ccccc1Nc1n[nH]c(Cc2ccccc2)n1 | 93.8% |
| CC(C)[C@@]12C[C@@H](OC(=O)[C@H]3CO3)[C@@](C)(O1)[C@@H]1CC[C@@H](C)[C@H]1[C@@H]2OC(=O)/C=C/c1ccccc1 | 72.7% |
| CCN(CCC#N)c1ccccc1 | 98% |
| C=C1C[C@@]2(C)C(CC[C@]3(C)C2CC=C2C4CC(C)(C)C[C@@H](OC(=O)/C(C)=C\C)[C@]4(C(=O)O)CC[C@]23C)C(C)(C)C1=O (stereo not given in full) | -15.6% (active) |
